According to PubChem BioAssay (NCI):
Compounds without any hit were thinned out: in the full panel of roughly 83,000, 20% have a hit.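 48-hour exposure, single concentration, 96-well plates; percent growth endpoint where 0 means no net growth. Active: below 10.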 Active and inactive are the calls of the source.

Tests used:
Assay in all cases: NCI-60 one-dose screen, 48 h (100 = growth as untreated, 0 = no growth, -100 = all killed)
OVCAR-3 ovarian = tested on: OVCAR-3 ovarian
HS 578T breast = tested on: HS 578T breast
NCI/ADR-RES ovarian = tested on: NCI/ADR-RES ovarian
SK-MEL-2 melanoma = tested on: SK-MEL-2 melanoma
EKVX NSCLC = tested on: EKVX NSCLC
SN12C renal = tested on: SN12C renal
UO-31 renal = tested on: UO-31 renal
TK-10 renal = tested on: TK-10 renal
ACHN renal = details: 10 µM unless noted
CAKI-1 renal = details: 10 µM unless noted
A498 renal = tested on: A498 renal
CCRF-CEM leukemia = tested on: CCRF-CEM leukemia
MOLT-4 leukemia = tested on: MOLT-4 leukemia
SR leukemia = tested on: SR leukemia
RPMI-8226 leukemia = tested on: RPMI-8226 leukemia
OVCAR-8 ovarian = tested on: OVCAR-8 ovarian
OVCAR-5 ovarian = tested on: OVCAR-5 ovarian
OVCAR-4 ovarian = tested on: OVCAR-4 ovarian
SK-OV-3 ovarian = tested on: SK-OV-3 ovarian
IGROV1 ovarian = tested on: IGROV1 ovarian

Measured: growth

CC(=O)/C=C/c1ccc(OCc2ccc(C(C)(C)C)cc2)cc1
inactive: OVCAR-3 ovarian; 10 µM 94.6% | OVCAR-3 ovarian; 100 µM 47.1% | HS 578T breast; 10 µM 75.5% | HS 578T breast; 100 µM 10.3% | NCI/ADR-RES ovarian; 10 µM 81.1%
active: NCI/ADR-RES ovarian; 100 µM 7.42%

COc1ccc(C2Nc3nc(SC)nc(N)c3N=C3c4ccccc4CCC32)cc1 (stereo not drawn)
inactive: SK-MEL-2 melanoma; 10 µM unless noted 107% | EKVX NSCLC; 10 µM unless noted 58.5% | SN12C renal; 10 µM unless noted 109% | UO-31 renal; 10 µM unless noted 73.3% | TK-10 renal; 10 µM unless noted 158% | ACHN renal 103% | CAKI-1 renal 85.6% | A498 renal; 10 µM unless noted 48.8% | CCRF-CEM leukemia; 10 µM unless noted 47.8% | MOLT-4 leukemia; 10 µM unless noted 69.7% | SR leukemia; 10 µM unless noted 66% | RPMI-8226 leukemia; 10 µM unless noted 67.5% | OVCAR-8 ovarian; 10 µM unless noted 70.5% | OVCAR-5 ovarian; 10 µM unless noted 107% | OVCAR-4 ovarian; 10 µM unless noted 53.9% | SK-OV-3 ovarian; 10 µM unless noted 97% | IGROV1 ovarian; 10 µM unless noted 55.2% | OVCAR-3 ovarian; 10 µM unless noted 65.2% | HS 578T breast; 10 µM unless noted 97.1% | NCI/ADR-RES ovarian; 10 µM unless noted 56.2%

O=C1/C(=C/c2ccc(-c3ccccc3C(F)(F)F)o2)SC(=S)N1CCc1ccc(O)cc1
inactive: SK-MEL-2 melanoma; 10 µM unless noted 70.1% | EKVX NSCLC; 10 µM unless noted 75.3% | SN12C renal; 10 µM unless noted 66.6% | UO-31 renal; 10 µM unless noted 40.1% | TK-10 renal; 10 µM unless noted 83.1% | ACHN renal 66.3% | CAKI-1 renal 33.8% | A498 renal; 10 µM unless noted 79.1% | CCRF-CEM leukemia; 10 µM unless noted 11.9% | MOLT-4 leukemia; 10 µM unless noted 17.5% | SR leukemia; 10 µM unless noted 14.2% | RPMI-8226 leukemia; 10 µM unless noted 69.8% | OVCAR-8 ovarian; 10 µM unless noted 57.6% | OVCAR-5 ovarian; 10 µM unless noted 77.4% | OVCAR-4 ovarian; 10 µM unless noted 44.8% | SK-OV-3 ovarian; 10 µM unless noted 64% | IGROV1 ovarian; 10 µM unless noted 12.5% | OVCAR-3 ovarian; 10 µM unless noted 43.4% | HS 578T breast; 10 µM unless noted 47.7% | NCI/ADR-RES ovarian; 10 µM unless noted 43.9%

CCOC(=O)C(=Cc1ccc(C#N)cc1)C(=O)OCC
active: UO-31 renal; 10 µM unless noted -33.9% | TK-10 renal; 10 µM unless noted -1.52% | ACHN renal -64.7% | CCRF-CEM leukemia; 10 µM unless noted 2.95% | SR leukemia; 10 µM unless noted 0.158% | RPMI-8226 leukemia; 10 µM unless noted -1.68%
inactive: SK-MEL-2 melanoma; 10 µM unless noted 42.9% | EKVX NSCLC; 10 µM unless noted 77.2% | SN12C renal; 10 µM unless noted 45.9% | CAKI-1 renal 48.6% | A498 renal; 10 µM unless noted 82.3% | MOLT-4 leukemia; 10 µM unless noted 10.6% | OVCAR-8 ovarian; 10 µM unless noted 34.5% | OVCAR-5 ovarian; 10 µM unless noted 30.8% | OVCAR-4 ovarian; 10 µM unless noted 53.9% | SK-OV-3 ovarian; 10 µM unless noted 84.9% | IGROV1 ovarian; 10 µM unless noted 32.7% | OVCAR-3 ovarian; 10 µM unless noted 17% | HS 578T breast; 10 µM unless noted 78.5% | NCI/ADR-RES ovarian; 10 µM unless noted 20.3%

COC(=O)c1nc(-c2ccccc2)oc1S(=O)(=O)N(C)CCO
active: SR leukemia; 10 µM unless noted 8.68%
inactive: SK-MEL-2 melanoma; 10 µM unless noted 82.1% | EKVX NSCLC; 10 µM unless noted 77.5% | SN12C renal; 10 µM unless noted 87.6% | UO-31 renal; 10 µM unless noted 59.2% | TK-10 renal; 10 µM unless noted 43.9% | ACHN renal 49.2% | CAKI-1 renal 54.7% | A498 renal; 10 µM unless noted 112% | CCRF-CEM leukemia; 10 µM unless noted 16.2% | MOLT-4 leukemia; 10 µM unless noted 45.2% | RPMI-8226 leukemia; 10 µM unless noted 42.4% | OVCAR-8 ovarian; 10 µM unless noted 85.6% | OVCAR-5 ovarian; 10 µM unless noted 82.5% | OVCAR-4 ovarian; 10 µM unless noted 77.4% | SK-OV-3 ovarian; 10 µM unless noted 89.8% | IGROV1 ovarian; 10 µM unless noted 69.2% | OVCAR-3 ovarian; 10 µM unless noted 34.7% | HS 578T breast; 10 µM unless noted 99.5% | NCI/ADR-RES ovarian; 10 µM unless noted 97.2%

COc1ccc(C(=O)/C=C/c2ccc(OCc3cccc(C(F)(F)F)c3)c(OC)c2)cc1OC
inactive: SK-MEL-2 melanoma; 10 µM 89.1% | SK-MEL-2 melanoma; 100 µM 32.6% | EKVX NSCLC; 10 µM 114% | EKVX NSCLC; 100 µM 16.1% | SN12C renal; 10 µM 97% | SN12C renal; 100 µM 17% | UO-31 renal; 10 µM 67.2% | UO-31 renal; 100 µM 24.6% | TK-10 renal; 10 µM 117% | ACHN renal 93.4% | A498 renal; 10 µM 93.9% | CCRF-CEM leukemia; 10 µM 51.1% | CCRF-CEM leukemia; 100 µM 12.6% | MOLT-4 leukemia; 10 µM 42.2% | SR leukemia; 10 µM 36.8% | RPMI-8226 leukemia; 10 µM 29.7% | OVCAR-8 ovarian; 10 µM 67.1% | OVCAR-5 ovarian; 10 µM 109% | OVCAR-5 ovarian; 100 µM 51.5% | OVCAR-4 ovarian; 10 µM 74.9% | OVCAR-4 ovarian; 100 µM 20.3% | SK-OV-3 ovarian; 10 µM 88.7% | SK-OV-3 ovarian; 100 µM 20% | IGROV1 ovarian; 10 µM 93.6% | OVCAR-3 ovarian; 10 µM 79.8% | HS 578T breast; 10 µM 98.2% | HS 578T breast; 100 µM 11.6% | NCI/ADR-RES ovarian; 10 µM 71.4%
active: TK-10 renal; 100 µM 7.32% | A498 renal; 100 µM -12.8% | MOLT-4 leukemia; 100 µM -3.95% | SR leukemia; 100 µM 5.42% | RPMI-8226 leukemia; 100 µM -0.397% | OVCAR-8 ovarian; 100 µM 4.75% | IGROV1 ovarian; 100 µM 5.18% | OVCAR-3 ovarian; 100 µM -10.3% | NCI/ADR-RES ovarian; 100 µM -6.47%
